Source: PubChem BioAssay

Assay: viability profiling in RPMI8226 myeloma cells – cell-based, resazurin fluorescence, basal, 24 h, PK04 Diversity Set, profiling panel (AID 1180);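 also: RPMI8826 multiple myeloma cell line at 5000 cells per well; test concentration not given here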
Conditions: higher = more signal

Q: Which z-score does the source give for `C[C@]1(C(=O)NCc2ccccc2)c2ccccc2C(=O)N(Cc2ccc(OC(F)(F)F)cc2)[C@H]1c1ccc(CO)cc1` here?
A: 1.19

Q: Which z-score does the source give for `O=C1O[C@@H](c2ccccc2)[C@@H](c2ccccc2)N2[C@@H](c3ccc(O)cc3)[C@]3(C(=O)Nc4ccc(C#CC5=CCCCC5)cc43)[C@@H](C(=O)O)[C@H]12` here?
A: 1.02

Q: With `O=C(O)[C@@]1(Cc2ccccc2)N=C(c2ccc(OCCCO)cc2)O[C@H]1c1ccccc1` as the compound, how does the z-score read?
A: 0.655

Q: With `NC(=O)NCC#Cc1ccc2c(c1)[C@]1(C(=O)N2)[C@H](C(=O)N2CCCCCCC2)[C@H]2C(=O)O[C@H](c3ccccc3)[C@H](c3ccccc3)N2[C@@H]1c1ccc(OCCO)cc1` as the compound, how does the z-score read?
A: -0.831

Q: For `CC(C)C[C@@H]1NC(=O)[C@H]2C[C@@H](C(=O)NCCCCCNC(=O)CS)[C@@H](c3cccc(OCCO)c3)N2C1=O`, which z-score is on record?
A: -0.492

Q: Which z-score does the source give for `COC(=O)[C@@]1(Cc2ccccc2)[C@H]2c3cc(C(=O)N4CCCC4)n(C)c3C[C@H]2CN1C(=O)c1ccccc1` here?
A: -0.705

Q: With `Cc1ccc(S[C@]2(C(=O)NCC(C)C)CC(=O)N(Cc3ccccc3)[C@@H]2c2ccc(CO)cc2I)cc1` as the compound, how does the z-score read?
A: -1.89

Q: Which z-score does the source give for `COCCOC(=O)N1C(=O)[C@@]2(c3cc(C#CCCO)ccc31)[C@H](c1ccccc1OCCO)N1[C@H](c3ccccc3)[C@H](c3ccccc3)OC(=O)[C@H]1[C@@H]2C(=O)N1CCN(c2ncccn2)CC1` here?
A: -0.803

Q: Which z-score does the source give for `CC(c1ccccc1)C(O)C1C=CC2C(=O)NC(=O)C2N1Nc1ccccn1` (stereo not given) here?
A: -0.806

Q: Which z-score does the source give for `[N-]=[N+]=NCc1ccccc1C[C@@]1(C(=O)N2CCOCC2)N=C(c2ccc(OCCCO)cc2)O[C@@H]1c1ccccc1CN=[N+]=[N-]` here?
A: -1.46

Q: Which z-score does the source give for `O=C(NCc1ccccc1)[C@]1(CCS(=O)(=O)c2ccccc2)N=C(c2ccc(OCCCO)cc2)O[C@@H]1c1ccccc1` here?
A: 0.253

Q: For `O=C1c2ccccc2[C@@]2(Cc3ccccc3N(Cc3ccccc3)C2=O)[C@H](c2ccc(CO)cc2)N1C1CCCCC1`, which z-score is on record?
A: -0.0776

Q: With `COc1ccc(C(O)C2C=CC3C(=O)N(C)C(=O)C3N2Nc2ccccc2)cc1OCc1ccccc1` (stereo not given) as the compound, how does the z-score read?
A: -0.543

Q: With `CCCNC(=O)[C@@]1(c2ccc([N+](=O)[O-])cc2)CC(=O)N(CC23CC4CC(CC(C4)C2)C3)[C@@H]1c1ccc(CO)cc1` as the compound, how does the z-score read?
A: -3.71

Q: Which z-score does the source give for `O=C1O[C@@H](c2ccccc2)[C@@H](c2ccccc2)N2[C@@H](c3ccc(O)cc3)[C@]3(C(=O)Nc4ccc(C#CC5(O)CCCCCC5)cc43)[C@@H](C(=O)N3CCCCCCC3)[C@H]12` here?
A: -0.884

Q: For `CC(C)CNC(=O)[C@@H]1c2ccccc2C(=O)N(Cc2cc(C(F)(F)F)cc(C(F)(F)F)c2)[C@H]1c1ccc(CO)cc1`, which z-score is on record?
A: 1.29

Q: With `O=C1O[C@H](c2ccccc2)[C@H](c2ccccc2)N2[C@H]1[C@@H](C(=O)O)[C@]1(C(=O)Nc3ccc(C#CC4(O)CCCCCC4)cc31)[C@H]2c1ccc(OCCO)cc1` as the compound, how does the z-score read?
A: -0.317

Q: For `CCCC[C@@H]1C[C@H]1[C@@H](NC(=O)c1ccc(-c2ccccc2)cc1)c1ccc(-c2ccccc2)cc1`, which z-score is on record?
A: -0.0454

Q: Which z-score does the source give for `Cc1ccccc1C(O)C1C=CC2C(=O)N(C)C(=O)C2N1N1CCCCC1` (stereo not given) here?
A: -1.64

Q: With `Cc1cc(C)c(C(O)C2C=CC3C(=O)N(C)C(=O)C3N2Nc2ccccc2)c(C)c1` (stereo not given) as the compound, how does the z-score read?
A: -1.46

Q: For `COc1ccc(C#Cc2ccc3c(c2)[C@]2(C(=O)N3)[C@H](C(=O)NC[C@H](O)c3ccccc3)[C@H]3C(=O)O[C@H](c4ccccc4)[C@H](c4ccccc4)N3[C@@H]2c2ccc(OCCO)cc2)cc1`, which z-score is on record?
A: -1.47

Q: For `C=C(C(=O)CC[C@H](OC(C)=O)c1ccc(OCCO)cc1)C(C)C`, which z-score is on record?
A: -0.349

Q: For `CN(C)C(=O)[C@@]1(CCC(=O)OC(C)(C)C)N=C(c2ccc(OCCCO)cc2)O[C@H]1c1ccccc1`, which z-score is on record?
A: 0.276

Q: Which z-score does the source give for `[N-]=[N+]=NCc1ccccc1C[C@]1(C(=O)O)N=C(c2ccc(OCCCO)cc2)O[C@H]1c1ccccc1CN=[N+]=[N-]` here?
A: -0.0479

Q: For `COc1cc(CO)ccc1OC(C)=O`, which z-score is on record?
A: -0.927

Q: Which z-score does the source give for `CC(C)=CCCC(C)=CC(O)C1C=CC2C(=O)N(c3ccccc3)C(=O)C2N1Nc1ccccc1` (stereo not given) here?
A: -1.56

Q: With `CC(C)c1ccc(NN2C(C(O)c3ccc(N(C)C)cc3)C=CC3C(=O)N(c4ccccc4)C(=O)C32)cc1` (stereo not given) as the compound, how does the z-score read?
A: 0.203

Q: Which z-score does the source give for `COCCOC(=O)N1C(=O)[C@@]2(c3cc(C#CCC(C(=O)OC)C(=O)OC)ccc31)[C@H](C(=O)N1CCCCCCC1)[C@H]1C(=O)O[C@H](c3ccccc3)[C@H](c3ccccc3)N1[C@@H]2c1ccc(OCCO)cc1` here?
A: 0.437

Q: For `O=C1OCCC=C[C@H]2OC34C=CCN(Cc5ccccc5)C(=O)[C@H]3N(CCCCCCO)C(=O)[C@@H]4C12` (stereo not given in full), which z-score is on record?
A: 0.183

Q: Which z-score does the source give for `Cc1ccc(S[C@]2(C(=O)NCCN3CCOCC3)CC(=O)N(Cc3cc(C(F)(F)F)cc(C(F)(F)F)c3)[C@@H]2c2ccc(CO)cc2I)cc1` here?
A: -2.33

Q: Which z-score does the source give for `CCCCCN1CC=CC23O[C@@H]4/C=C\CCC(C)OC(=O)C4[C@H]2C(=O)N(CCCCCO)[C@@H]3C1=O` (stereo not given in full) here?
A: 0.522

Q: Which z-score does the source give for `O=C1C2C=CC(C(O)c3cccs3)N(Nc3ccccc3F)C2C(=O)N1c1ccccc1` (stereo not given) here?
A: 0.562

Q: With `NCCCCCCNC(=O)[C@H]1C[C@H]2C(=O)NCC(=O)N2[C@H]1c1cccc(OCCO)c1` as the compound, how does the z-score read?
A: 1.08

Q: For `COC(=O)C(CC#Cc1ccc2c(c1)[C@]1(C(=O)N2)[C@H](c2ccc(OCCO)cc2)N2[C@H](c3ccccc3)[C@H](c3ccccc3)OC(=O)[C@H]2[C@@H]1C(=O)NC[C@H](O)c1ccccc1)C(=O)OC`, which z-score is on record?
A: -0.47

Q: Which z-score does the source give for `CCCN1C(=O)[C@@]2(CCC(=O)OC(C)(C)C)N=C(c3ccc(OCCCO)cc3)O[C@H]2c2ccccc21` here?
A: -3.16
